# Source: PubChem
# In the library only some 1.5% were active in any assay of this set; here they are far more common.
# rTrxR1 inhibitor: inhibitors of rat thioredoxin reductase 1 | recombinant rTrxR1, NADPH fluorescence consumption, selenite substrate | Potency, µM (highest dose often 114 µM), without a hit: at the highest dose activity change, negative = inhibition, actives largely listed as inhibitors | 1% of 390,000 active | O89049 | AID 588453; note: potency is the fitted concentration of half-maximal effect; nearly all actives have a fitted effect of over 65% in size
# Target sequence (O89049 whole entry, looked up): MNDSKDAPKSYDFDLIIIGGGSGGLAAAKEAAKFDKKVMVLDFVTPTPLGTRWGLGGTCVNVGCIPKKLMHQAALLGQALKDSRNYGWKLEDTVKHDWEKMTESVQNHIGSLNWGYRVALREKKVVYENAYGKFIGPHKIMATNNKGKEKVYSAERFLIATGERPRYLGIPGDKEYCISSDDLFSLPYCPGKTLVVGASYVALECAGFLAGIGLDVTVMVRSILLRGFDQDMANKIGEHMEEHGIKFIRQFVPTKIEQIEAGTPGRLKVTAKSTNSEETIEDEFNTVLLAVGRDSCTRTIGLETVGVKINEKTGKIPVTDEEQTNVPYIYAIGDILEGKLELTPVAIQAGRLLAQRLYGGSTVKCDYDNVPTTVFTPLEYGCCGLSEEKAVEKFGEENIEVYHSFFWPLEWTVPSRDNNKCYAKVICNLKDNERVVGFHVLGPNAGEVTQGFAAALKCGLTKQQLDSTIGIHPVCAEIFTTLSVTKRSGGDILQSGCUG
#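 Rat TrxR1 (90 nM in the dispensed reagent) was pre-reduced with 400 uM NADPH for 5 min at room temperature, then incubated with compound for 15 min. After 400 uM selenite was added, NADPH fluorescence (Ex 340/Em 450 nm) was followed for 8 min.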
# GALK inhibitor: inhibitors of human galactokinase; 0.007% of 270,000 active; P51570; Potency, µM (doses to about 57.5 µM), for inactives: at the top dose activity change, negative = inhibition, hits mostly inhibitors; Purified GALK, Kinase-Glo residual ATP luminescence; note: potency is the fitted concentration of half-maximal effect
#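 Galactose (100 uM) and ATP (35 uM) were turned over by 5 nM GALK for 1 h at RT. Kinase-Glo Plus then converted the remaining ATP into a luminescent signal.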
# TrxR1 substrate: is turned over as a substrate by rat TrxR1. Potency, µM (highest dose often 114 µM), for inactives: at the top dose activity change, negative = substrate turnover. AID 588456. 0.01% of 390,000 active. O89049. purified TrxR1 substrate turnover, NADPH consumption readout; note: potency is the fitted concentration of half-maximal effect; nearly all actives have a fitted effect of over 50% in size
#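 Rat TrxR1, dispensed at 90 nM, was prereduced with 400 uM NADPH (final) for 5 min at ~22 deg C, then incubated with compound 15 min before 400 uM selenite. A first-read NADPH fluorescence drop versus no-compound background flagged substrates.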
# Coupling enz: coupling enzyme interference in Giardia aldolase counter-screen. activity change, negative = inhibition, % at 58.2 µM, hits read low. coupling enzyme system counterscreen, AmpLite Red fluorescence. 0.67% of 290,000 active; in the data active = activity change below about -30%
#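 Activity here indicates interference with the coupling reaction, not aldolase inhibition. Compounds at 57.5 uM final met coupling enzymes for 10 min at RT; substrate and AmpLite Red detection followed, with a 525/598 nm fluorescence read after 20 min.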
# USP1 inh: blocks the human USP1/UAF1 deubiquitinase complex; Potency, µM (series often up to 57.1 µM), inactives show top-dose activity change, negative = inhibition, hits mostly inhibitors; 0.23% of 390,000 active; recombinant USP1/UAF1, Ub-Rhodamine cleavage fluorescence; O94782; AID 743255; note: potency is the fitted concentration of half-maximal effect; nearly all actives have a fitted effect of over 60% in size
#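 High-throughput fluorogenic screen: 1nM USP1/UAF1 complex, Ub-Rho substrate 150nM final, 50mM HEPES pH 7.8 with 0.5mM EDTA, 0.1 mg/ml BSA, 1mM TCEP and 0.01% Tween-20.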
# Numbers without * were called inactive; i = inactive; ? = inconclusive; nt = no result given; [ ] = dose if it differs, or a comment. Unless noted, calls come from the whole dose curve; as a rule, active = well fitted curve in the direction sought with a large enough effect; inconclusive = small, poorly fitted or top-dose-only effect, or another doubt; inactive = no such curve, though single readings can be large; an effect the other way counts as inactive or inconclusive. % is set by controls: 0 for no effect and ±100 for the full control effect.
SMILES,rTrxR1 inhibitor,GALK inhibitor,TrxR1 substrate,Coupling enz,USP1 inh
CN1CCN(c2ccnc(-c3ccoc3)n2)CC1,nt,nt,nt,-4.0,nt
CCCN1CNc2c(c(=O)[nH]c(=S)n2CCc2ccc(Cl)c(Cl)c2)C1,0.7%,nt,-4.2%,nt,nt
CC(/C=C/c1ccc(Cl)o1)=C\C(=O)O,?,3.6%,-19.1%,3.4,-4.0%
Cc1ccsc1C1C(C#N)=C(N)N(N(C)C)C2=C1C(=O)CCC2 (stereo not given),21.0%[57.1 µM],1.8%,-14.4%[57.1 µM],-43.8*,-19.0%
CC1COc2ccccc2N1C(=O)c1ccccc1Cl (stereo not given),17.7%,-6.0%,2.1%,0.3,-11.4%
COc1ccc(-c2nc(-c3ccncc3)no2)cc1,8.2%,1.6%,0.6%,3.3,-12.3%
O=C1CC(c2ccc3c(c2)OCO3)c2cc(O)ccc2O1 (stereo not given),nt,nt,nt,-0.4,nt
CC(/C=N/NC(=O)CSc1nc2ccccc2n1C)=C\c1ccco1,79.4µM*,0.1%,-12.7%,-7.1,-27.8%
CCCCCCCCCCC(C)=O,nt,nt,nt,-0.6,nt
C=CCn1c(NS(=O)(=O)c2ccccc2)c(S(=O)(=O)c2ccc(C)cc2)c2nc3ccccc3nc21,-101.7%,-0.3%,925.0%,-58.6*,28.2µM*
CCc1nnc(NS(=O)(=O)c2ccc(NC(=S)NC(=O)/C=C/c3ccccc3)cc2)s1,-75.7%,-1.8%,-13.8%,2.1,-10.8%
Cc1ccc(S(=O)(=O)N(C)C)cc1NC(=O)COC(=O)c1ccc(Cl)cc1,19.9%,8.4%,4.0%,3.9,-13.6%
CN1/C(=C/C(=O)c2nc(S(C)(=O)=O)ncc2Cl)C(C)(C)c2ccccc21,50.1µM*,-3.6%,-9.1%,2.3,-25.6%
Cc1[nH][nH]c(=O)c1C(c1ccc(-c2ccc(Cl)c(C(=O)O)c2)o1)c1c(C)[nH][nH]c1=O,-23.3%[57.1 µM],?,-16.0%[57.1 µM],-48.4*,?
OC(Br)C(O)C(O)N1CCCc2ccccc21 (stereo not given),2.2%,nt,2.3%,nt,nt
CC(C)C1NC2(C(=O)c3ccccc3C2=O)C2C(=O)N(c3ccc(F)cc3)C(=O)C12 (stereo not given),44.7µM*,0.5%,5.2%,0.8,-19.7%
O=C1/C(=N\S(=O)(=O)c2cccs2)C([n+]2ccc(CCCc3ccccc3)cc2)=C([O-])c2ccccc21,8.6%[57.1 µM],1.6%,7.2%[57.1 µM],-35.1*,-7.0%
CN1CC=C2C(C#N)=C(N)C(C#N)(C#N)[C@H](c3cccc(Cl)c3)C2C1 (stereo not given in full),8.2%[57.1 µM],1.3%,25.3%[57.1 µM],-36.4*,-15.6%
COc1ccccc1-c1cc(C(F)(F)F)nc(S(C)(=O)=O)n1,35.5µM*,3.7%,4.9%,2.9,-10.1%
COc1ccc(NC(=O)c2cc(S(=O)(=O)N(Cc3ccccc3)c3ccccc3)ccc2Cl)cn1,14.2%[57.1 µM],2.6%,7.1%[57.1 µM],-44.0*,-22.1%
CCOC(=O)N1CCN(S(=O)(=O)c2ccc([N+](=O)[O-])cc2)CC1,22.9%[57.1 µM],0.1%,-16.8%[57.1 µM],3.3,-5.9%
Cc1cc(C(=O)N/N=C/c2ccc(N(C)C)o2)cs1,14.1µM*,-6.1%,2.2%,nt,?
CC(=O)c1ccc(Nc2c3ccccc3cc3occc23)cc1,nt,nt,nt,5.0,nt
COc1ccc2c(c1)C=C/C2=C/c1ccc(N(C)C)cc1,-16.4%,nt,-12.4%,nt,nt
O=C1COc2ccc(C(=O)COC(=O)c3ccc(Cl)cc3[N+](=O)[O-])cc2N1,-25.9%,nt,-2.6%,nt,-2.2%
SMILES,rTrxR1 inhibitor,GALK inhibitor,TrxR1 substrate,Coupling enz,USP1 inh
CN(C)c1ccc(/C=C/c2c3c(nc4ccccc24)CCCC3)cc1,5.3%,nt,-3.2%,nt,nt
O=C(C[N+]1(CCc2ccccc2)CCOCC1)c1cccc([N+](=O)[O-])c1,30.1%,nt,5.7%,nt,nt
COc1ccc(OC)c(/C=N/NC(=O)CC(=O)NCc2ccccc2)c1,4.8%,-4.8%,83.9%,-33.3*,-8.9%
CC1CCN2c3ccccc3CC3(C(=O)OC(C)(C)OC3=O)C2C1 (stereo not given),5.5%,nt,10.1%[0.0914 µM],nt,nt
CCOC(=O)c1cnc2c(F)ccc(F)c2c1Sc1ccccc1,56.2µM*,2.6%,-10.5%,0.3,-27.4%
O=C(NCCc1ccc(O)c(O)c1)C1COc2ccccc2O1 (stereo not given),44.7µM*,-0.1%,3.8%,-7.5,-11.4%
Cc1nc([N+](=O)[O-])c(Br)n1CC(=O)c1ccc(Cl)cc1,2.51µM*,-0.3%,11.3%[57.1 µM],-1.1,-0.2%
CCOc1cc(C2Nc3ccccc3C(=O)N2Cc2ccco2)ccc1O (stereo not given),-4.2%,nt,43.2%,nt,nt
CC(C)C[C@H](NC(=O)CNC(=O)[C@H](C)NC(=O)[C@H](CC(C)C)NC(=O)[C@H](CCCNC(=N)N)NC(=O)[C@H](Cc1cnc[nH]1)NC(=O)[C@@H](NC(=O)[C@@H](NC(=O)[C@@H]1CSSC[C@H](NC(=O)[C@@H](N)CO)C(=O)N[C@@H](CC(N)=O)C(=O)N[C@@H]([C@@H](C)O)C(=O)N[C@@H](C)C(=O)N[C@@H]([C@@H](C)O)C(=O)N1)C(C)C)[C@@H](C)O)C(=O)N[C@@H](CC(C)C)C(=O)N[C@@H](CO)C(=O)N[C@@H](CCCNC(=N)N)C(=O)N[C@@H](CO)C(=O)NCC(=O)NCC(=O)N[C@H](C(=O)N[C@H](C(=O)N[C@@H](CCCCN)C(=O)N[C@@H](CC(=O)O)C(=O)N[C@@H](CC(N)=O)C(=O)N[C@@H](Cc1ccccc1)C(=O)N[C@H](C(=O)N1CCC[C@H]1C(=O)N[C@H](C(=O)N[C@@H](CC(N)=O)C(=O)N[C@H](C(=O)NCC(=O)N[C@@H](CO)C(=O)N[C@@H](CCCCN)C(=O)N[C@@H](C)C(=O)N[C@@H](Cc1ccccc1)C(N)=O)C(C)C)[C@@H](C)O)C(C)C)C(C)C)C(C)C,nt,nt,nt,-0.6,nt
O=S(=O)(c1ccc(NC(=S)Nc2ccc3c(c2)OCO3)cc1)N1CCOCC1,39.8µM*,1.0%,-5.2%,-0.2,-21.2%
CC(=O)NC1=C(N(C)C2CCS(=O)(=O)C2)C(=O)c2ccccc2C1=O (stereo not given),-42.9%,2.2%,5.9%[57.1 µM],-70.5*,?
CCC1CO/C(=C(\C(Cl)=C(Cl)Cl)[N+](=O)[O-])N1 (stereo not given),15.8µM*,-0.2%,3.5%,-0.7,-11.2%
O=C(Nc1ccccc1N1CCOCC1)c1cc2ccccc2o1,8.0%,-4.8%,1.9%,-0.4,-8.9%
COc1ccc(-c2nc3ccccc3[nH]2)cc1,20.5%,7.5%,29.9%,-10.2,-3.1%
O=C(NC(=S)Nc1cccnc1)c1cccc(Cl)c1,nt,nt,nt,nt,-23.9%
COc1ccc2c(c1)C=C/C2=C\c1ccc(N(C)C)cc1,-15.4%,nt,-5.9%,nt,nt
O=c1oc2c3c(ccc2c2ccccc12)OCN(Cc1ccc(Cl)cc1)C3,30.9%,nt,12.2%,nt,-12.0%
Cc1oc2c(c1C(=O)c1ccc(Cl)cc1)C(=O)C(=O)c1ccccc1-2,2.4%,-1.3%,79.4µM*,-79.4*,?
COc1cc(C/C=C\c2ccccc2)c(OC)cc1O,nt,nt,nt,-46.8*,nt
CCCCc1nc2c(c3c1C[C@H](C)OC3)CN(C(=O)NCc1ccco1)CC2,nt,nt,nt,-1.0,nt
Clc1ccc2c(NCc3ccco3)ncnc2c1,-1.5%[57.1 µM],0.2%,-5.1%,1.9,-14.8%
CSCC[C@H](NC(=O)[C@@H]1CCCN1C(=O)[C@H](CCCN=C(N)N)NC(=O)[C@H](CC(C)C)NC(=O)[C@@H]1CCCN1C(=O)[C@@H](NC(=O)[C@@H](N)CCC(N)=O)C(C)C)C(=O)N[C@H](C(=O)N[C@@H](Cc1ccc(O)cc1)C(=O)N[C@@H](CCCCN)C(=O)O)[C@@H](C)O,nt,nt,nt,2.2,nt
CC(=O)Nc1ccc(S(=O)(=O)NC2=C(N3CCN(C)CC3)C(=O)c3ccccc3C2=O)cc1,-14.2%,5.3%,-2.1%,-51.8*,?
O=c1c(O)c(-c2ccc(O)cc2O)oc2cc(O)cc(O)c12,7.08µM*,nt,8.9%[57.1 µM],-0.5,nt
COC1=CC(=O)C(OC)=C(OC)C1=O,50.1µM*,nt,-8.7%,nt,-7.5%
C=CCC(Nc1ccccc1)C12C=CC(O1)C(C(=O)OC)=C2C(=O)OC (stereo not given),7.94µM*,0.2%,-1.7%,2.0,-33.1%
CCN1CCc2nc(SCC(=O)Nc3ccc(OC)cc3)c(C#N)cc2C1,17.8µM*,1.3%,-1.3%,-12.0,-18.7%
